The results in this text go back to PubChem BioAssay (NCI).

What all share (assay): NCI-60 one-dose screen, 48 h (100 = growth as untreated, 0 = no growth, -100 = all killed)
What all share (details): 10 µM unless noted

Experiment [1] concerns SR leukemia.
Experiment [2] concerns RPMI-8226 leukemia.
Experiment [3] has as its system OVCAR-8 ovarian.
Experiment [4] concerns OVCAR-5 ovarian.
In experiment [5] the test system is OVCAR-4 ovarian.
Experiment [6] relates to IGROV1 ovarian.
Experiment [7] has as its system OVCAR-3 ovarian.
For experiment [8], the system named is HS 578T breast.
Experiment [9] deals with NCI/ADR-RES ovarian.
Experiment [10] concerns SK-OV-3 ovarian.

About 83,000 compounds went through this panel and 20% of them were active in at least one assay; those are over-represented in the sample as a whole.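 Compound tested at a single concentration for 48 hours in 96-well plates; a percent growth value below 10 was scored as active.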 Values without a mark were called inactive. Active and inactive are the calls of the source.

In the case of `CCCCC[C@@H]1Cc2cc(O)c(C(=O)O)c3c2[C@H](C[C@@]2(CCCO2)O3)O1`, the growth was 64.4% in experiment [1]; 98.7% in experiment [2]; 101% in experiment [3]; 104% in [4]; 94.2% in experiment [5]; -4.39% (active) in experiment [6]. For the same molecule, the growth was 107% in experiment [7], 122% in experiment [8] and 96.1% in experiment [9].
For `COC(=O)c1cc(-c2cccs2)c(C#N)c(N)c1C#N`, the growth is 94.5% in experiment [1]; 99.7% in [2]; 98.9% in [3]; 105% in experiment [4]; 101% in experiment [10]; 94.2% in experiment [6]. The growth was 108% in [7], 102% in experiment [8] and 106% in experiment [9].
As to `COc1cc2nc(SCc3cc(OC)c(OC)c(OC)c3)n(Cc3ccccc3)c(=O)c2cc1OC`, the growth was 6.25% (active) in experiment [1]; 54.8% in [2]; 53.7% in [4]; 44.2% in experiment [5]; 29.8% in experiment [10]; 39.2% in experiment [6]. The values for the growth in experiment [7], in experiment [8] and in experiment [9] were 6.2% (active), 26.7% and -15.8% (active), respectively.
